Most compounds without a hit are left out; they make up all but 2.4% or so of the library.
D2 ag-1: HTS Assay for Allosteric Agonists of the Human D2 Dopamine Receptor: Primary Screen for Agonists. activation, % at 2 µM. HEK293 T-REx D2 cells, calcium flux agonist mode. D(2) dopamine receptor (Homo sapiens), P14416. 0.53% of 340,000 active;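 active = activation over 3 SD above normal in the single-dose calcium agonist read, cut at about 30% in these data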; note: 0% is about no effect
Target sequence (P14416 whole entry, looked up): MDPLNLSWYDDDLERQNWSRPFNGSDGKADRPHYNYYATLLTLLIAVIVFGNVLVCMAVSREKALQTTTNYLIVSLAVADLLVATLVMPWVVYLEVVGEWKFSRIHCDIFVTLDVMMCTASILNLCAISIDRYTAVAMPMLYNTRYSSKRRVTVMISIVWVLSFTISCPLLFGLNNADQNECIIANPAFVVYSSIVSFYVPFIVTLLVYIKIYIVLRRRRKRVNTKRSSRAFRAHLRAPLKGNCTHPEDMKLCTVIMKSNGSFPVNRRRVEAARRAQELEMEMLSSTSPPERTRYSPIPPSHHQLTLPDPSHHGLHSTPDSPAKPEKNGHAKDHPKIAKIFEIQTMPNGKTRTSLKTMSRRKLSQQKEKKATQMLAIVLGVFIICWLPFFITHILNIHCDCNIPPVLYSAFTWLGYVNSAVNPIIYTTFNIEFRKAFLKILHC
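Tetracycline-induced HEK293 T-REx cells with force-coupled D2 receptor, plated overnight at 30 C, loaded with no-wash calcium dye. After a 10 s baseline, compound was pin-added and calcium flux read kinetically for 180 s; calcium rises flagged agonists.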
D2 PAM-1: Beta-Arrestin HTS for Positive Allosteric Modulators of the Human D2 Dopamine Receptor: Potentiators. 0.23% of 360,000 active. DiscoveRx D2 beta-arrestin cells, luminescence, 90 min; 100% = 57 uM dopamine signal. potentiation, % (test concentration not listed). D(2) dopamine receptor (Homo sapiens), P14416. AID 624464, 2012; in the data active = potentiation above about 50%; inconclusive = mostly about 30% to 49%
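D2 cells co-treated with compound plus 50 nM dopamine (EC20) for 90 min at 37 deg C to detect potentiation. Beta-arrestin recruitment was read as enzyme-fragment luminescence after 1 h at ambient temperature. Full response was set by 57 uM dopamine.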
D2 ag-2: Beta-Arrestin HTS for Positive Allosteric Modulators of the Human D2 Dopamine Receptor: Agonists; D(2) dopamine receptor (Homo sapiens), P14416; DiscoveRx PathHunter D2 beta-arrestin, luminescence, 90 min; 100% = 57 uM dopamine signal; activation, % (concentration not given with the values); 0.084% of 360,000 active; in the data active = activation above about 40%; inconclusive = between about 15% and that limit
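Agonist mode: compounds alone added to overnight-plated D2 PathHunter cells for 90 min at 37 C, with 57 uM final dopamine (EC100) defining full response. Beta-arrestin recruitment detected by chemiluminescent reagent, read after 1 h at ambient temperature.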
D2 antagonist: HTS Assay for Allosteric Antagonists of the Human D2 Dopamine Receptor: Primary Screen for Antagonists. 2% of 340,000 active. D(2) dopamine receptor (Homo sapiens), P14416. inhibition, % at 10 µM. HEK293 TREx D2 cells, calcium flux, dopamine EC80; in the data active = inhibition above about 30%; inactive = below that, where a call was filed; note: 0% is about no effect
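Tetracycline-induced HEK293 TREx cells expressing D2 receptor forced-coupled to calcium signalling, loaded with no-wash calcium dye. Compounds added and calcium flux read 180 s, then dopamine added at EC80 and read a further 180 s.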
D2 PAM-2: HTS Assay for Positive Allosteric Modulators of the Human D2 Dopamine Receptor: Primary Screen for Potentiators. HEK293 T-REx D2, calcium flux, EC20 dopamine potentiation. potentiation, % at 10 µM. 0.34% of 340,000 active;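 active = potentiation over 3 SD above the plate norm, cut at about 30% in these data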; note: 0% is about no effect
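Using a no-wash calcium dye in inducible, force-coupled HEK293 Trex cells expressing D2, we tracked fluorescence each second for 180 s after compound, then for 180 s after EC20 dopamine to detect augmented signalling.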
* hit, by the source's call; u = inconclusive; x = not tested or not shown.

SMILES	D2 ag-1	D2 PAM-1	D2 ag-2	D2 antagonist	D2 PAM-2
CCCc1cc(C(=O)Nc2ccc(F)c(Cl)c2)no1	0	-16	-4	35*	-21
CC(C)c1ccc(OCC(=O)NCCS(=O)(=O)N2CCN(c3ccc(F)cc3)CC2)cc1	0	x	x	x	6
CCN(CC)CCOC(=O)c1cccc(Br)c1	0	-22	-3	4	-8
CCOC(=O)c1c(C)[nH]c(C)c1S(=O)(=O)NCC(=O)N1CCN(c2ccccc2OC)CC1	x	x	x	x	-3
O=C(O)c1ccc(N/N=C/c2ccnc3ccccc23)cc1	0	-5	-8	40*	-5
CCCCC(CC)CNC(=O)C1CCC(CNS(=O)(=O)c2cccc3nsnc23)CC1 (stereo not given)	1	x	x	x	2
CCCSc1nnc2n(-c3ccc(OC)cc3)c(=O)c3c4c(sc3n12)COC(C(C)C)C4 (stereo not given)	x	x	x	x	-6
O=C(NNC(=S)NC1CCCCC1)c1sc2ccccc2c1Cl	0	-11	-4	-19	-19
CC(C)(C)N(NC(=O)c1ccccc1)C(=O)c1ccc(C(=O)N(NC(=O)c2ccccc2)C(C)(C)C)cc1	1	-26	3	33*	-5
CCN1CCN(CCC(=O)Nc2ccc3c(c2)OCO3)CC1	0	-4	2	0	-7
O=S(=O)(c1ccccc1)c1nc(-c2cccs2)oc1SCc1ccccc1F	3	x	x	x	0
CCN(CC)C(=O)CN1C(=O)COc2ccc(S(=O)(=O)N3CCOCC3)cc21	0	x	x	x	-1
O=C(NC(Cc1ccc2c(c1)OCO2)C(=O)N1CCCC1C(=O)O)c1ccccc1 (stereo not given)	-1	3	0	34*	9
CCn1c(=O)n(-c2cccc(Cl)c2)c(=O)c2sc3ccccc3c21	0	x	x	x	-2
CC(C)C1C(=O)N(Cc2cn(CCC3OCCO3)nn2)CCS(=O)(=O)N1Cc1ccc(-c2ccc(Cl)cc2)cc1 (stereo not given)	x	-11	0	x	x
CC(C)c1nn2c(=O)cc(COC(=O)c3cccs3)nc2s1	0	x	x	x	12
O=C(Cn1nnc(-c2ccccc2NC(=O)c2ccccc2F)n1)NCc1ccco1	1	9	0	33*	0
COc1ccccc1NC(=O)Nc1nc(CC(=O)Nc2cc(F)ccc2F)cs1	0	56*	-2	14	-5
COc1ccc(NC(=O)Cn2c(=O)c3ccccc3n3nncc23)c(OC)c1	1	x	x	x	-2
N#C/C(=C\c1coc2ccc(O)cc2c1=O)C(=O)Nc1nc2ccccc2s1	59*	0	8	-8	-1
CCC(C)NCCCOc1cc(Cl)ccc1Cl (stereo not given)	1	-38	-3	80*	-23
O=C(CCCc1ccccc1)Nc1ccnn1C1CCN(Cc2ccccc2)CC1	1	-30	-6	41*	-34
O=C1c2ccccc2C(=O)N1CCc1nc(-c2ccccn2)no1	x	-16	1	x	1
O=C(/C=C/c1cccc(C(F)(F)F)c1)Nc1cccc(C(F)(F)F)c1	1	-1	4	19	-10
OC(CNCC1COc2ccccc2O1)COc1ccc(Cl)cc1 (stereo not given)	33*	-4	-2	104*	-19
SMILES	D2 ag-1	D2 PAM-1	D2 ag-2	D2 antagonist	D2 PAM-2
Cc1ccc(C(=O)Nc2ccc(C(F)(F)F)n(C)c2=O)cc1	0	-2	-6	7	32*
CC(C)N1CCc2nc(SCC(=O)Nc3cccc(F)c3)[nH]c(=O)c2C1	1	x	x	x	7
CC(=O)N1c2ccc(S(=O)(=O)NCCC(=O)Nc3ccc(Br)c(C)c3)cc2CC1C (stereo not given)	0	x	x	x	0
CCCn1nnnc1NCc1ccc(SC)cc1	-1	-1	-1	37*	6
CCOC(=O)c1c(C)n(C)c2ccc(OCC(O)CN3CCN(C)CC3)cc12 (stereo not given)	0	-9	-7	-1	3
C=C(C)CSc1nc2c(c(=O)[nH]c(=O)n2C)n1CCC(C)C	-1	-3	-2	-4	34*
Clc1ccc(Nc2nc(-c3ccccc3)c3ccccc3n2)c(Cl)c1	1	x	x	x	4
O=C1C=C(O)CC(c2ccc(Cl)cc2)C1 (stereo not given)	1	-21	-1	-8	4
Cc1oc(-c2ccccc2F)nc1CN1CCC(C(=O)NCCC2=CCCCC2)CC1	6	-8	-4	32*	2
CCOc1cccc(CN2CCCC(N3CCc4ccccc4C3)C2)c1O (stereo not given)	-1	-24	-6	-19	12
O=C(NCCCN1CCCC1=O)c1ccc2c(c1)NC(=O)C(N1CCOCC1)S2 (stereo not given)	1	13	2	33*	x
Cc1ccc(S(=O)(=O)CCN2CCN(c3ccccc3)CC2)cc1	9	-12	0	30*	-16
O=C(O)c1cccc(-c2ccc(/C=N/Nc3ccc([N+](=O)[O-])cc3)o2)c1	36*	-9	-5	3	-2
Cc1ccc(CC(=O)Nc2ncc([N+](=O)[O-])s2)cc1	2	67*	-4	17	4
C=Cc1ccc(Cn2c(=O)cc(C)c3c(C)nn(-c4ccccc4)c32)cc1	x	x	x	x	8
O=C(NCCc1ccccc1)c1ccc(-c2ccccc2C(F)(F)F)o1	-1	-17	0	-8	-19
O=C(CCCN1CC=C(n2c(=O)[nH]c3ccccc32)CC1)c1ccc(F)cc1	1	-33	-3	81*	-23
O=C(Nc1ccc(Cl)cn1)c1cccc(S(=O)(=O)N2CCCC2)c1	-1	-4	-2	-12	-3
Clc1ccc(Cl)c(OCCCCN2CCCCC2)c1	-2	-15	-3	86*	-31
COc1ccc(-c2c(C)c3ccc(O)c(CN4CCCC(C)C4)c3oc2=O)cc1OC (stereo not given)	0	x	x	x	-5
CN(Cc1ccccc1)Cc1c[nH]c2ccccc12	-1	-45	-4	35*	-23
CCCCN(C)CCCNC(=O)c1ccc2c(c1)N(CC)C(=O)c1ccccc1S2=O (stereo not given)	-1	-19	-4	70*	-32
O=C(N/N=C/c1cccc(Br)c1)c1ccc(Br)cc1	-2	-14	-1	50*	-20
Cc1cc(O)c2c(c1)C(=O)[C@@]13Oc4c5c(c(O)c6c(O)cc(C)cc46)C(=O)C[C@H](O)[C@H]5[C@@H]1[C@@H](O)CC(=O)C3=C2O	x	66*	11	x	x
Cc1c(Cl)cccc1NC(=O)CCS(=O)(=O)c1cccc2nsnc12	1	x	x	x	-15
